Inconclusive results are not listed. Entries that show only a call come without a potency. Activity calls are given as the source filed them. Calls come from the whole dose curve.
Experiment: Nuclear factor erythroid 2-related factor 2/antioxidant responsive element (Nrf2/ARE) small molecule agonists: luciferase reporter gene qHTS assay in human keratinocytes (AID 1919969); note: nearly all actives have a fitted effect of over 35% in size

Structure (SMILES) | Potency
C=C1[C@H]2CC[C@@H]3[C@H]2C(C)(C)CCC[C@]13C | inactive
CCOC(OCC)C(=O)c1ccccc1 | inactive
